This is a sample that favours compounds with a hit; in the whole collection about 2.6% have one here.
TRPV1 PAM – HTS Assay for Compounds that Act as Potentiators of the Vanilloid Receptor 1. Transient receptor potential cation channel subfamily V member 1 (Homo sapiens), Q8NER1. TRPV1-expressing cells, Fluo-8 calcium influx, capsaicin EC20 potentiation. potentiation, % at 8.33 µM. 0.02% of 320,000 active. AID 540277, 2011; in the data active = potentiation above about 80%; inconclusive = between about 30% and that limit
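TRPV1-expressing cells were cultured overnight at 35.5C and loaded with Fluo-8 calcium dye for 40 to 90 min at room temperature. After a 10 s baseline, compound was added and calcium influx was read kinetically for 3 min (ex 480/em 520 nm).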
KCNH2 3.1 block – qHTS for Inhibitors of KCHN2 3.1: Mutant qHTS; U2OS KCNH2 3.1, thallium flux FluxOr; hits give low values; AID 720553, 2013; 0.95% of 340,000 active; Potassium voltage-gated channel subfamily H member 2, brain isoform KCNH2 3.1 (human); activity change, % (tested at about 1.8 µM);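 active = maximum activity change below -70%; inconclusive = maximum activity change from -70% to -50%; inactive = maximum activity change above -50%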;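 note: thallium influx rate constant from kinetic fluorescence after stimulation buffer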
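Measured as rate of thallium-driven FluxOr signal in transduced U2OS cells carrying the 3.1 channel, read kinetically for 2 min upon stimulation; values are rate constants scaled to DMSO control wells.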
p53 reactivator – qHTS assay for re-activators of p53 using a Luc reporter; H1299 p53-A138V BP100-luciferase reporter, luminescence, 24 h; Potency, µM (titrated, usually from 92.2 µM), most hits filed as activators; 0.063% of 320,000 active; AID 504706, 2011; active = well fitted activation curve with a large enough effect; inconclusive = small, poorly fitted or top-dose-only effect; inactive = no such curve, though single readings can be large or run the other way; note: nearly all actives have a fitted effect of over 45% in size
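H1299 (p53-null), stable ts p53-A138V + BP100-Luc; 1000 cells/well, Opti-MEM/10% FBS; cpd 4 pt, 1:5; 24 h, 37 deg C, 5% CO2; detection reagent 10 min RT; luminescence.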
KCNH2 WT inh – qHTS for Inhibitors of KCHN2 3.1: Wildtype qHTS; U2OS, BacMam KCNH2, thallium flux FluxOr; hits give low values; activity change, % at 1.84 µM; 0.37% of 340,000 active; AID 720551, 2013;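 active = maximum activity change below -70%; inconclusive = maximum activity change between -70% and -50%; inactive = maximum activity change above -50%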
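U2OS cells were transduced with wild-type KCNH2 virus (2.03 x 10^8 / mL) for 4 h at room temperature, then cultured overnight at 37 C. Thallium flux was read with FluxOr dye. Rate constants were normalized to DMSO controls.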
TRPV1 ag – HTS Assay for Compounds that Act as Agonists of the Vanilloid Receptor 1; Transient receptor potential cation channel subfamily V member 1 (Homo sapiens), Q8NER1; activation, % at 8.33 µM; 0.19% of 320,000 active; TRPV1-expressing cells, Fluo-8 calcium influx, agonist mode; in the data active = activation above about 80%; inconclusive = between about 30% and that limit
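TRPV1-expressing cells were cultured overnight at 35.5C and loaded with Fluo-8 calcium dye for 40 to 90 min at room temperature. After a 10 s baseline, compound was added and calcium influx was read kinetically for 3 min (ex 480/em 520 nm).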
ClpP mod – qHTS Assay for Activators of ClpP; ATP-dependent Clp protease proteolytic subunit (Bacillus subtilis (strain 168)), P80244; purified B. subtilis ClpP, FRET peptide cleavage, 20 min; Potency, µM (titrated, usually from 57.5 µM); 1.9% of 340,000 active; AID 651965, 2013; active = well fitted falling curve with a large enough effect; inconclusive = small, poorly fitted or top-dose-only effect; inactive = no such curve, though single readings can be large or run the other way; note: the source files actives as falling curves though it sought activators and does not explain the sign; nearly all actives have a fitted effect of over 65% in size
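Purified B. subtilis ClpP, 10 microg/mL final in Tris/HCl pH8 with KCl, BSA, glycerol and Tween-20, cleaved an Abz/nitrotyrosine-quenched decapeptide. Fluorescence (ex 320, em 430) was read at 0 and 20 min at room temperature. Delta was normalized to 5.8 microM ADEP and DMSO/no-enzyme controls.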
Hits are given with their value; – = inactive; ? = inconclusive; · = no result shown; ! = a repeat was not active.

SMILES	TRPV1 PAM	KCNH2 3.1 block	p53 reactivator	KCNH2 WT inh	TRPV1 ag	ClpP mod
COc1ccccc1NC(=O)c1ccc(CN2C(=O)C(C)=C(c3ccc(C)c(C)c3)S2(=O)=O)cc1	·	·	·	·	·	–
COC(=O)[C@]12CCCCC=C1N(CCc1ccc(OC)c(OC)c1)C(=O)[C@H](CC(=O)NCc1ccccc1)C2	·	·	·	·	·	–
COc1ccccc1CNc1nc(Nc2ccc(C)cc2C)c2sccc2n1	·	·	·	·	·	–
COc1ccccc1C(=O)NCCSCc1ccccc1Cl	–	–	–	–	–	7.1µM
COc1ccc([C@H]2CC(=O)C=C(c3cccc(C(F)(F)F)c3)C2)cc1	–	-75	–	–	?	–
CC(C)c1ccccc1NC(=O)Nc1nnc([C@H]2C[C@H](O)[C@@H](CO)O2)s1	·	·	·	·	·	–
CC(=O)OCCn1c2nc(=O)[nH]c(=O)c-2nc2cc(C)c(C)cc21	–	–	–	–	122	–
COC(=O)C1C(=O)C=C(N2CCOCC2)CC1(C)C (stereo not drawn)	?	–	–	–	–	13µM
CCc1ccccc1NC(=O)c1nnn(-c2ccc(F)cc2)c1C	·	·	·	·	·	–
CC1CCn2c(nc3cc(C(=O)NCCc4ccccc4)ccc32)C1 (stereo not drawn)	·	·	·	·	·	–
Clc1ccccc1Cn1nnc(-c2ccccc2)n1	–	–	?	–	–	·
NNC(=O)Cn1c(-c2ccccn2)nc2ccccc21	–	–	–	–	–	–
CCOC(=O)c1cnn2c1[nH]c(=O)c1ccccc12	–	–	–	–	–	3.5µM
Cc1ccc(OCCn2cc(/C=C3\C(=O)NN(c4ccccc4)C3=O)c3ccccc32)cc1	–	–	–	–	–	18µM
COC(=O)c1cc(OC)c(OC)cc1NC(=O)CN1CCOCC1	–	–	–	-236	–	–
Cc1ccccc1C(=O)OC1CCN(C)CC1	–	–	–	–	–	–
CCOc1ccc2[nH]c(C)c(CN(C)C)c(=O)c2c1	–	–	–	–	–	16µM
Cc1ccc(C)c(Cn2cnc3c(cnn3-c3ccc(F)cc3)c2=O)c1	·	·	·	·	·	–
COc1ccc(-c2nn(C)c3sc(C(=O)Nc4cc(OC)c(OC)c(OC)c4)cc23)cc1OC	·	·	·	·	·	–
Cc1ccc(NC(=O)CSc2nnc(C)n2CC2CCCO2)cc1 (stereo not drawn)	–	–	–	·	–	–
COc1ccc(C2NC(=O)N(C)C3=C2C(=O)N(c2ccc(C)cc2)C3)cc1 (stereo not drawn)	·	·	·	·	·	–
CCOc1ccc(NC(=O)Cn2nnc(C(=O)NCCc3ccccc3)c2N)cc1	·	·	·	·	·	–
O=C(N/N=C/c1cc(Br)ccc1O)C(=O)Nc1ccccc1OC(F)(F)C(F)F	–	–	–	-262.6	–	–
COc1ccccc1NC(=O)COc1ccc(Br)cc1CO	–	–	–	–	–	–
Fc1ccc(-c2noc3ncnc(NCc4cccc(Cl)c4)c23)cc1	·	·	·	·	·	–
SMILES	TRPV1 PAM	KCNH2 3.1 block	p53 reactivator	KCNH2 WT inh	TRPV1 ag	ClpP mod
CCCOc1ccccc1C1C(C(=O)OC)=CN(C(C)C)C=C1C(=O)OC	–	–	–	–	–	16µM
COc1ccc(CNc2nc3nc(C)cc(C)n3n2)cc1	–	–	–	–	–	?
CC(=O)N1CCC2(CC1)CC(=O)c1cc(OCC(=O)NCc3ccco3)ccc1O2	–	–	–	–	–	11µM
CN1CCN(CCCNC(=O)c2ccc(CSCc3cccc(Cl)c3)o2)CC1	–	–	–	–	–	14.1µM
Cc1nc(N2CCN(c3ccccn3)CC2)c2c(C)c(C(=O)Nc3ccccc3F)sc2n1	–	–	–	–	–	·
CCOc1ccc(-c2c(C)nn3c(-c4ccccc4)c(C(=O)NCCOC)cnc23)cc1OCC	·	·	·	·	·	–
CS(=O)(=O)c1ccc(Sc2nc3ccccc3[nH]2)c([N+](=O)[O-])c1	–	–	–	–	–	–
O=S(=O)(c1ccc2c(c1)C(=NO)c1cc(S(=O)(=O)N3CCCCC3)ccc1-2)N1CCCCC1	–	–	–	–	–	28.2µM
CCOC(=O)C1=CN(C)C=C(C(=O)OCC)C1c1ccsc1	–	–	–	–	–	8.91µM
O=c1[nH]c2cc3c(cc2cc1CN(Cc1cccnc1)Cc1nnnn1Cc1ccco1)OCCO3	–	–	–	–	–	14µM
O=C(Nc1cccc(NC(=O)c2cccc([N+](=O)[O-])c2)n1)c1cccc([N+](=O)[O-])c1	–	-84	–	–	–	–
COc1ccc(Cn2c(=N)c(C(=O)NCC3CCCO3)cc3c(=O)n4ccccc4nc32)cc1 (stereo not drawn)	–	–	·	–	?	–
CC1(C)Cc2c(cnn2-c2ccccc2)-c2c1c1ccccc1n2CC(O)CBr (stereo not drawn)	–	–	–	–	–	14µM
COc1ccc(C)cc1Nc1nc2cc(Cl)c(Cl)cc2nc1-n1nc(C)cc1C	·	·	·	·	·	–
Cc1ccc2nc(COc3ccccc3NC(=O)COc3ccccc3Cl)cc(=O)n2c1	·	·	·	·	·	–
CCCN(CCC)CCNC(=O)CS(=O)Cc1nc(-c2ccc(OC)c(OC)c2)oc1C (stereo not drawn)	·	·	·	·	·	31.6µM
O=C(NC1CCCC1)C1CCCN1C(=O)Nc1ccccc1 (stereo not drawn)	–	-87	–	–	–	–
Cc1ccc(C)c(NC(=O)c2nnn(Cc3ccc(F)cc3Cl)c2N)c1	·	·	·	·	·	–
Cn1nc(C(=O)NCc2ccccc2)c2ccccc2c1=O	–	–	–	–	–	–
COc1ccc(-c2nnc(-c3cc4c(ccc5ccccc54)oc3=O)o2)cc1	–	–	?	–	–	?
O=C(c1ccc2c(c1)OCO2)C1CCCN(Cc2cccn2-c2cccnc2)C1 (stereo not drawn)	–	–	–	–	–	35µM
CCc1ccc(C2c3c(-c4cc(C)ccc4O)n[nH]c3C(=O)N2Cc2cccnc2)cc1 (stereo not drawn)	·	·	·	·	·	–
Cc1ccc(Oc2nc(-c3ccccc3)ncc2S(=O)(=O)c2ccc(C)cc2)cc1	–	–	–	–	–	22µM

High-throughput results: PubChem, National Center for Advancing Translational Sciences (NCATS)
